We go through eight compounds from PubChem BioAssay (NCI).

Common to all, as to assay: NCI-60 one-dose screen, 48 h (100 = growth as untreated, 0 = no growth, -100 = all killed)
Common to all, as to details: 10 µM unless noted

In assay [1] the test system is NCI-H23 lung.
The subject of assay [2] is NCI-H226 lung.
The subject of assay [3] is NCI-H322M lung.
Assay [4] concerns HOP-62 NSCLC.
Assay [5] concerns NCI-H460 lung.
Assay [6] has as its system HOP-92 NSCLC.
In assay [7] the test system is NCI-H522 lung.
For assay [8], the system named is A549/ATCC NSCLC.
In assay [9] the test system is 786-0 renal.
In assay [10] the test system is COLO 205 colon.
Assay [11] has as its system DU-145 prostate.
In assay [12] the test system is K-562 leukemia.
In assay [13] the test system is MALME-3M melanoma.
Assay [14] relates to MDA-MB-231 breast.
The test system of assay [15] is RXF 393 renal.
For assay [16], the system named is SF-268 CNS.
The test system of assay [17] is SF-295 CNS.
The subject of assay [18] is SF-539 CNS.
The test system of assay [19] is UACC-257 melanoma.
For assay [20], the system named is M14 melanoma.

Compounds without any hit were thinned out: in the full panel of roughly 83,000, 20% have a hit.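 Percent growth is the endpoint: 0 to 100 indicates growth inhibition (40 means 60% inhibition), 0 means no net growth, and negative values indicate cell death.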 Values without a mark were called inactive. The source made the active and inactive calls. Rule for the calls: active = growth percent below 10; inactive = the rest.

Take `O=C(Nc1ncc(Cc2ccc(Cl)cc2)s1)C1=NCCCCN1`: the growth in assay [1] was 99%; in assay [2] it was 99.7%; in assay [3], 94.9%; in [4], 108%; in assay [5], 106%; in assay [6], 119%. Also, the growth in assay [7] was 82.1%; in assay [8] it was 109%; in assay [9], 107%; in assay [10], 110%; in assay [11] it was 105%; in assay [12] it was 95.4%. Moreover, the growth in assay [13] was 102%; in assay [14] it was 110%; in assay [15], 119%; in assay [16], 103%; in [17], 102%; in [18], 102%. The growth was 108% in [19] and 104% in assay [20].

Consider `Cc1nc2ccccc2c(/C=C/c2ccc(Br)cc2)c1C(=O)/C=C/c1ccccc1`, for which the growth in assay [1] is 8.31% (active); in [2] it was 25.1%; in assay [3], 35.3%; in assay [4] it was -35.1% (active); in [5], -56.4% (active); in assay [6], 53.1%. In addition, the growth in assay [7] is -34.9% (active); in assay [8], 14.8%; in assay [9] it was 2.23% (active); in [10], -29.5% (active); in assay [11], -3.75% (active); in assay [12] it was 7.54% (active). Further, the growth is -28.4% (active) in [13]; 11.9% in [14]; -71.3% (active) in assay [15]; 51.9% in [16]; 4.22% (active) in assay [17]; -62.7% (active) in assay [18]. Further, the values for the growth in assay [19] and in assay [20] were -4.07% (active) and 6.49% (active), respectively.

In the case of `O=C1/C(=C/c2ccc(-c3ccc(Cl)cc3)o2)SC(=S)N1CCc1ccc(O)cc1`, the growth was 81.3% in [1]; 84.1% in assay [2]; 70.3% in [3]; 46.8% in [4]; 9.88% (active) in assay [5]; 55.3% in assay [6]. Also, the growth was -18.8% (active) in assay [7]; 17.6% in [8]; 60.9% in [9]; 16.8% in assay [10]; 29.1% in [11]; 26.1% in assay [12]. In addition, the growth in assay [13] is 76.7%; in [14] it was 75.6%; in [15], 70%; in assay [16] it was 31.2%; in assay [17], 104%; in assay [18], 70.9%. Besides, the growth in assay [19] is 42%; in assay [20], 38.2%.

As to `CCCCCCCCCCCCCC[n+]1ccc2c(C)c3c(c(C)c2c1)c1cc(O)ccc1n3CC`, the growth is -64% (active) in assay [1]; -40.5% (active) in assay [2]; -62% (active) in assay [3]; -57.1% (active) in [4]; -67.7% (active) in [5]; -84.4% (active) in assay [6]. Besides, the growth in assay [7] is -42.9% (active); in assay [8], 7.99% (active); in [9], -73.4% (active); in assay [10], -69.9% (active); in assay [11], -93.4% (active); in assay [12], -55.7% (active). Moreover, the growth in assay [13] was -84.7% (active); in assay [14] it was -74.6% (active); in assay [15], -63.3% (active); in assay [16], -82.7% (active); in assay [17], -54.3% (active); in [18], -83.9% (active). Besides, the growth in [19] was -69.3% (active); in assay [20] it was -86.7% (active).

On to `CS(=O)(=O)c1cccc(Nc2ncc3cc(-c4ccccc4Cl)ccc3n2)c1`, for which the growth in [1] was 26.7%; in assay [2], 31.1%; in assay [3] it was 26.8%; in assay [4], 15.3%; in [5], 5.47% (active); in assay [6] it was -1.06% (active). Also, the growth in assay [7] was -44.3% (active); in assay [8], 13.8%; in assay [9] it was 12.2%; in [10], -8.05% (active); in assay [11] it was 18.6%; in assay [12], 1.05% (active). Further, the growth in assay [13] is 11.8%; in [14], 3.46% (active); in assay [15], -14.3% (active); in assay [16] it was 19.9%; in assay [17], 20.9%; in assay [18], -10.5% (active). The growth is 24.8% in assay [19] and 5.89% (active) in assay [20].

`COc1ccccc1-c1nc2ccc3[nH]ncc3c2c2c1CCCC2`: the growth was 69% in assay [1]; 81.4% in assay [2]; 82.8% in assay [3]; 61.2% in assay [4]; 82.5% in assay [5]; 70.5% in assay [6]. Moreover, the growth was 55% in [7]; 65.2% in assay [8]; 67.7% in [9]; 74.7% in assay [10]; 73.5% in [11]; 83.3% in assay [12]. Besides, the growth in [13] was 99.2%; in [14], 62.4%; in assay [15], 51.2%; in [16], 55.6%; in [17], 70.5%; in assay [18] it was 50.5%. The growth in assay [19] is 86.4%; in [20] it was 76.3%.

Turning to `C=C(C)[C@@H]1CC[C@]2(C(=O)NC(C)=O)CC[C@]3(C)[C@H](CC[C@@H]4[C@@]5(C)CCCNC(C)(C)[C@@H]5CC[C@]43C)[C@@H]12`, the growth is 59.7% in [1]; 83.6% in [2]; 63.3% in assay [3]; 56.4% in assay [4]; -84.2% (active) in assay [5]; 56.4% in assay [6]. In addition, the growth in assay [7] was -46.7% (active); in [8] it was 26.8%; in assay [9], 59.4%; in [10] it was -59% (active); in assay [11] it was 24.8%; in assay [12] it was 3% (active). The growth is -83.3% (active) in assay [13]; 23.7% in assay [14]; 25.2% in assay [15]; 60.5% in [16]; 77.6% in assay [17]; -79.6% (active) in assay [18]. For the same compound, the growth in [19] was -64.5% (active); in [20] it was -65.3% (active).

Turning to `Nc1ccc(N)c2c1C(=O)c1cccc([N+](=O)[O-])c1C2=O`, the growth is -29.1% (active) in [1]; 16.6% in assay [2]; 2.12% (active) in assay [3]; 9.73% (active) in assay [4]; -3.34% (active) in [5]; 63.3% in [6]. In addition, the growth is 25.6% in assay [7]; 20.8% in assay [8]; 17.4% in [9]; 66.3% in assay [10]; -15.9% (active) in [11]; 40.4% in assay [12]. For the same compound, the growth in assay [13] is 54.3%; in [14] it was 67.9%; in assay [15] it was 45.7%; in assay [16] it was 57.3%; in assay [17], 21.3%; in assay [18], 23.6%. Further, the growth is 52.3% in assay [19] and 30.8% in [20].
